# Source: PubChem BioAssay AID686979 (National Center for Advancing Translational Sciences (NCATS), 2013)
# Values joined by “and” are separate entries in the source; they are usually repeats but may differ in a detail not shown here. Equal values may be shown once. Screen size: about 420,000 compounds; about 50,000 (12%) were called active. Roughly 26% stayed inconclusive and do not appear here. The entries come from a sample that favours actives as a whole. A call without a number means that no potency is given here. Values without a mark were called inactive. The call rests on the fitted dose curve; in most records, active means well fitted inhibition curve with a large enough effect; inconclusive means small, poorly fitted or top-dose-only effect; inactive means flat fitted curve, though single readings scatter.
# Experiment: qHTS for Inhibitors of human tyrosyl-DNA phosphodiesterase 1 (TDP1): qHTS in cells in presence of CPT; further: nearly all actives have a fitted effect of over 55% in size
# Conditions: chicken DT40 Tdp1-/-;hTDP1 cells + 20 nM CPT, ATP luminescence, 48 h; series mostly up to 46.2 µM
# Excerpt: Human tyrosyl-DNA phosphodiesterase 1 (TDP1) is a novel repair gene, and we propose to use it as a new target for anticancer drug development. TDP1 is not an essential protein, but under treatment with topoisomerase I poison (camptothecin: CPT), TDP1 works as a critical factor for cell survival. To directly identify novel TDP1 inhibitors active in a cellular environment, we have knocked-out the Tdp1 gene in chicken DT40 cells (Tdp1-/-) and generated a complemented counterpart cells that contains a stable transfection of the human TDP1 gene (Tdp1-/-;hTDP1 cells). For the primary screen, Tdp1-/-;hTDP1 cells will be exposed to small molecules in the presence or absence of CPT, and their growth kinetics will be evaluated after 48 hours by measuring ATP activity. […] The hit compounds will then be evaluated in the presence or absence of CPT using Tdp1-/- cells. […] In tertiary assays, biochemical gel-based assays will be used to assess whether the hit compounds specifically target TDP1. To this end, we have screened this cell line against the MLSMR in two primary screens. In one screen we add CPT and in the other we screen in the absence of CPT; this AID represents the screen where CPT was present. NIH Chemical Genomics Center [NCGC] NIH Molecular Libraries Probe Centers Network [MLPCN] MLPCN Grant: MH095538 Assay Submitter (PI): Yves Pommier, NCI
# DT40-hTDP1 cells with 20 nM Camptothecin (add 20 microL of 1 mM CPT stock in 1 L of cell culture medium) were dispensed at 400 cells/5microL/well in tissue culture treated 1536-well white wall/solid bottom assay plates (Greiner Bio-One North America, NC, U.S.A.) using a Multidrop Combi 8 channel dispenser (Thermo Fisher, Waltham, MA, USA). 23 nL compounds and controls were transferred using the pin tool (Kalypsys, San Diego, CA, USA) to the assay plates. The assay plates were then incubated at 37 masculineC for a minimum 48 hr. Three microL of Cell Titer Glo solution was added to the plates and incubated at RT in dark for 30 min. Luminescence was read using ViewLux (Perkin Elmer) with 1 sec exposure slow speed, high gain and 2x binning.
# Potency means the concentration at half of the fitted maximal effect.
Compound,Potency,"activity change, negative = growth inhibition"
O=c1[nH]c(=S)n(C2CC2)c(O)c1/C=N/N1CCOCC1,inactive,–
COC(=O)C(c1ccccc1)N1CCCCCC1 (centres undefined),inactive,–
O=C(N/N=C/c1c(O)n(C2CC2)c(=S)[nH]c1=O)c1ccccc1,inactive,–
Cc1ccc(OC(=O)N(C)C[C@@H]2OCc3cnnn3CCCC(=O)N([C@H](C)CO)C[C@@H]2C)cc1,inactive,–
NC(=O)Cn1cc(C(=O)c2ccccc2F)c2ccccc21,inactive,–
CN(C)C(=O)Oc1cc(OC(=O)N(C)C)cc(C(O)CNC(C)(C)C)c1 (centres undefined),inactive,–
CC(C)c1ccc(OCC(=O)N2CCN(C)CC2)c(Br)c1,inactive,–
C[C@@H]1C[C@@H]2O[C@H]2/C=C\C=C\C(=O)Cc2c(Cl)c(O)cc(O)c2C(=O)O1,0.0411 µM (active),–
c1cc2c(c(NC3=NCCCS3)c1)CCCC2,inactive,–
Cc1ccc(C(C)C)c(OCC(=O)N2CCN(CC(=O)N3CCOCC3)CC2)c1,inactive,–
Cc1ccc(-c2cc(C(=O)N3CCC4(CC3)OCCO4)no2)cc1,inactive,–
CCN1CCN(Cc2cc(OC)c3c(c2)OCO3)CC1,inactive,–
CC(=O)Nc1ccccc1C(=O)OCC(=O)c1cccc2ccccc12,inactive,–
CN(C)c1cccc(C(=O)Nc2nc3ccc(S(=O)(=O)NC(C)(C)C)cc3s2)c1,10.3 µM (active),–
C=CC12CN(C)[C@@H]3C4CO[C@H](C[C@H]41)[C@]1(C(=O)Nc4ccccc41)[C@@H]32 (some centres undefined),inactive,–
CN(C)C(=O)Oc1ccc(OCc2cccc[n+]2C)cc1,inactive,–
COC([CH2][Hg])CNC(=O)c1ccccc1OCC(=O)O (centres undefined),1.06 µM (active),–
COc1cc(C2c3cc4c(cc3C(O)C3COC(=O)C23)OCO4)cc(OC)c1OC (centres undefined),44.7 nM (active) and 13 nM (active),–
O=C1NC(=O)N(Cc2ccco2)C(=O)/C1=C\c1ccc(-c2ccc(F)cc2)o1,20.6 µM (active),–
Cc1ccc(C)c(NC2=NCCCS2)c1,inactive,–
COC1CC(OC2CC[C@@]3(C=O)C4CC[C@]5(C)C(C6=CC(=O)OC6)CC[C@@]5(O)C4CC[C@]3(O)C2)OC(C)C1O (some centres undefined),1.3 µM (active),–
CCCCCn1c(=O)c(C(=O)NCc2ccccc2)c(O)c2ccccc21,4.61 µM (active),–
C[C@]12CCC3C(CC[C@H]4[C@H](O)[C@H](O)CC[C@]34C)C1CC[C@@H]2O (some centres undefined),inactive,–
Cc1cc(=O)oc2c(C)c(OCC(=O)N3CCN(Cc4ccc5c(c4)OCO5)CC3)ccc12,inactive,–
CC1CCCN1CCC(C(N)=O)(c1ccccc1)c1ccccc1 (centres undefined),inactive,–

Compound,Potency,"activity change, negative = growth inhibition"
O=c1oc2ccccc2c(O)c1C(c1ccccc1O)c1c(O)c2ccccc2oc1=O,–,8.57% [at 9.04 µM]
COc1ccccc1NC(=O)N1C[C@@H]2C[C@@H](C1)c1cccc(=O)n1C2,inactive,–
C/C(CCc1c[nH]c2ccccc12)=N\O,inactive,–
Cc1nc2ccc(N3CCN(C)CC3)cc2nc1C,inactive,–
CC[C@H]1CN2CCc3cc(OC)c(OC)cc3[C@@H]2C[C@@H]1C[C@H]1NCCc2cc(OC)c(OC)cc21,188 nM (active) and 146 nM (active),–
ClC(Cl)(Cl)c1ccccc1,inactive,–
CN(Cc1cccc2ncccc12)C(=O)c1cnn(-c2nccc(-c3ccccc3F)n2)c1C1CC1,5.17 µM (active),–
CCN(CC)CCOC(=O)c1cc2cc(COC)ccc2o1,inactive,–
COc1ccccc1OC(=O)c1ccc(C)c(S(=O)(=O)N2CCOCC2)c1,inactive,–
NS(=O)(=O)c1ccc(CCNC(=O)c2ccc(Cl)c(S(=O)(=O)N3CCCCCC3)c2)cc1,20.6 µM (active),–
CCOC(=O)[C@]12Cc3ccccc3[C@H]1N(C1CCCCC1)C(=O)c1cc(OC)ccc12,2.91 µM (active),–
O=[N+]([O-])c1ccc(Cl)c(Cl)c1,inactive,–
CCN(CC)c1ccc([N+](=O)[O-])c2cccnc12,inactive,–
C[N+]1(C)CCOC(O)(c2ccc(-c3ccc(C4(O)C[N+](C)(C)CCO4)cc3)cc2)C1 (centres undefined),inactive,–
CNC(=O)O/N=C(\N)Cc1csc2ccc(Cl)cc12,16.4 µM (active),–
CC(C)Nc1nc(Cl)nc(NC(C)C)n1,inactive,–
c1ccc2sc(C3CCCNC3)nc2c1 (centres undefined),inactive,–
CC(C)(c1ccc(OC[C@@H]2CO2)cc1)c1ccc(OC[C@H]2CO2)cc1,10.6 µM (active),–
CN1CCN(Cc2ccccc2C(F)(F)F)CC1,inactive,–
Cn1c(O)c(C=NCCCC(=O)O)c(=O)n(C)c1=O,inactive,–
CC1(C)OC[C@@H](COC(=O)CCc2ccc(OC[C@@H](O)CNCCNC(=O)N3CCOCC3)cc2)O1,inactive,–
COC(=O)C1=C(c2ccc(OCc3ccccc3)cc2)C[C@@H]2CC[C@H]1N2C(=O)NCc1cccc(F)c1,25.9 µM (active),–
c1cncc(CNCCc2c[nH]c3ccccc23)c1,inactive,–
CC(C)C(N)C(=O)OCCOCn1cnc2c(=O)[nH]c(N)nc21 (centres undefined),2.06 µM (active),–
